Laboratory results as given in PubChem BioAssay AID1745849 (National Center for Advancing Translational Sciences (NCATS), 2022).
The campaign covered roughly 2,100 compounds. About 320 (15%) were called active. Another 52% or so got no clear call; they are omitted. Calls come from the whole dose curve; as a rule, active = well fitted cell-killing curve with a large enough effect; inconclusive = small, poorly fitted or top-dose-only effect, or effect the other way; inactive = flat fitted curve, though single readings scatter. The list shows a part of the results. A call without a number means that no potency is given here.
Potency is the fitted concentration of half-maximal effect.

Assay: Viability Counterscreen for CMV-Luciferase Assay of Inhibitors of ATXN expression; note: nearly all actives have a fitted effect of over 55% in size
Conditions: HEK-293 CMV-luciferase cells viability, protease fluorescence, 24 h
How it was run: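 Dosing on CMV-luciferase HEK-293 cells for 24 hr, 37 °C. Luminescence read with SteadyGlo; cytotoxicity measured first as Gly-Phe-AFC protease fluorescence, 25 uM final substrate, 30 min.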
For `COc1ccc(CNC(=O)Nc2nc(C(N)Cc3ccc(Cl)cc3)cs2)cc1` (configuration not stated), the Potency was 22.4 µM (active).
In the case of `CCc1cc[n+](C2=C([O-])c3ccccc3C(=O)/C2=N\S(=O)(=O)c2cccs2)cc1`, the Potency is reported as 17.8 µM (active).
For `COc1ccccc1NC(=S)NC(=O)c1ccc(Cn2cc(Br)cn2)cc1`, the Potency was “inactive”.
In the case of `CCOC(=O)C1CCN(c2ncnc3c2cnn3-c2ccc(Cl)cc2)CC1`, the Potency is reported as “inactive”.
With `NNC(=O)c1sc2cc(C(F)(F)F)cnc2c1-c1cccs1` the Potency was “inactive”.
With `OCCNc1c2ccccc2nc2ccccc12` the Potency was “inactive”.
In the case of `CC1CCC(CN2C(Nc3ccccc3)=NC[C@@H]2Cc2ccccc2)CC1` (some centres not stated), the Potency is reported as “inactive”.
In the case of `CCN1C(=O)C(CC(=O)Nc2ccc(OC)cc2)N(CCc2ccc(F)cc2)C1=S` (configuration not stated), the Potency is reported as “inactive”.
With `OCCN1CCN(Cc2cc(Cl)c3cccnc3c2O)CC1` the Potency was “inactive”.
With `Cc1ccc(C(=O)NNC(=O)CCCN2C(=O)/C(=C/c3ccccc3Cl)SC2=S)cc1` the Potency was “inactive”.
In the case of `Cc1cc(/C=N/n2cnnc2)c(C)n1-c1ccc(OCc2ccc(Cl)cc2Cl)cc1`, the Potency is reported as 28.2 µM (active).
With `O=C(N/N=C/c1cc(Cl)cc([N+](=O)[O-])c1O)c1cccc(S(=O)(=O)N2CCOCC2)c1` the Potency was “inactive”.
With `COc1cc(/C=C2\SC(=O)N(CC(=O)Nc3ccccc3F)C2=O)cc(Cl)c1O` the Potency was “inactive”.
For `O=C(N/N=C/c1cc([N+](=O)[O-])ccc1O)c1ccc(COc2ccc3c(c2)CCC3)o1`, the Potency was 11.2 µM (active).
In the case of `COC(=O)COc1ccc(-c2nccc(-c3ccccn3)n2)cc1`, the Potency is reported as “inactive”.
For `C[C@@H]1CC=C[C@@H]2[C@H]1C(=O)N(Cc1ccccc1)[C@H]2c1ccccc1Br`, the Potency was “inactive”.
For `CC(=O)NC(c1cccs1)c1cc([N+](=O)[O-])c2cccnc2c1O` (configuration not stated), the Potency was 11.2 µM (active).
In the case of `CCCc1nc(C)cc(N2CCN(c3ccccc3)CC2)n1`, the Potency is reported as “inactive”.
For `CCCc1cc(=O)[nH]c(-n2[nH]c3c(c2=O)CCCC3)n1`, the Potency was 22.4 µM (active).
In the case of `CCOC(=O)c1ccc(NC(=O)c2nc[nH]c2C(=O)N[C@H](C)c2ccccc2)cc1`, the Potency is reported as “inactive”.
For `Cc1ccccc1N1CCN(Cc2c[nH]c3ccccc23)CC1`, the Potency was “inactive”.
For `CC1CCCN(S(=O)(=O)c2ccc(C(=O)Nc3nnc(-c4ccccc4Cl)o3)cc2)C1` (configuration not stated), the Potency was “inactive”.
In the case of `CN(C)CCNc1ccc2ncn3c4ccc(O)cc4c(=O)c1c23`, the Potency is reported as “inactive”.
With `Cc1ccc(Sc2nnc(Cc3ccccc3)c3ccccc23)cc1` the Potency was “inactive”.
With `COc1cc(N)ccc1Nc1c2ccccc2nc2ccccc12` the Potency was 14.1 µM (active).
For `COc1ccc(N2CCN(c3ccnc4cc(Cl)ccc34)CC2)cc1`, the Potency was “inactive”.
For `CC(C)c1cccc(C(C)C)c1Nc1cn[nH]c1`, the Potency was “inactive”.
